Laboratory results: ChEMBL document CHEMBL1157539, “Thousands of chemical starting points for antimalarial lead identification” (Nature, 2010)

Columns and labels:
Type in all cases: functional
[1] = tested on: Plasmodium falciparum; experiment: GSK_TCMDC: Inhibition of Plasmodium falciparum 3D7 in whole red blood cells, using parasite LDH activity as an index of growth. Test compounds present at 2uM
[2] = tested on: Plasmodium falciparum; experiment: GSK_TCMDC: Inhibition of Plasmodium falciparum Dd2 in whole red blood cells, using parasite LDH activity as an index of growth. Test compounds present at 2uM
[3] = tested on: HepG2; experiment: GSK_TCMDC: Percent inhibition of human HepG2 cell line. Test compounds present at 10uM.

Structure (SMILES): COc1ccc2c(NN=CC=Cc3ccccc3)ccnc2c1
- Inhibition [1]: 100%
- Inhibition [2]: 100%
- Inhibition [3]: 9%

Structure (SMILES): O=c1[nH]nc(-c2ccc(N3CCCC3)c([N+](=O)[O-])c2)c2ccccc12
- Inhibition [1]: 100%
- Inhibition [2]: 39%
- Inhibition [3]: 2%

Structure (SMILES): COc1cccc(C(O)CNc2ccnc(Nc3ccc(Cl)cc3)n2)c1 (stereo not given)
- Inhibition [1]: 99%
- Inhibition [2]: 46%
- Inhibition [3]: 31%

Structure (SMILES): COc1ccc(CCC(C)N2CC(N)C(c3cn(C)c4cnccc34)C2)cc1.Cl (stereo not given)
- Inhibition [1]: 98%
- Inhibition [2]: 0%
- Inhibition [3]: 5%

Structure (SMILES): CC(=O)NC(c1cccs1)c1cc(Cl)c2cccnc2c1O (stereo not given)
- Inhibition [1]: 94%
- Inhibition [2]: 93%
- Inhibition [3]: 65%

Structure (SMILES): O=C(Nc1cccc(F)c1)N(Cc1ccc(-c2cccc(CN3CCNCC3)c2)cc1)C1CCN(Cc2ccccc2)CC1.O=C(O)C(F)(F)F
- Inhibition [1]: 97%
- Inhibition [2]: 54%
- Inhibition [3]: 13%

Structure (SMILES): CC(=O)N1CCC(C(=O)Nc2ccc(-c3cccc(-c4nc5cccc(C)c5[nH]4)c3)cc2)CC1
- Inhibition [1]: 84%
- Inhibition [2]: 27%
- Inhibition [3]: 85%

Structure (SMILES): COc1ccc(CNc2ccnc(-n3cnc4cc(C)c(C)cc43)n2)cc1Cl.O=C(O)C(F)(F)F
- Inhibition [1]: 100%
- Inhibition [2]: 100%
- Inhibition [3]: 6%

Structure (SMILES): OC1=C2C(=Nc3ccccc3SC2c2ccccc2)c2ccccc21 (stereo not given)
- Inhibition [1]: 86%
- Inhibition [2]: 94%
- Inhibition [3]: 5%

Structure (SMILES): O=C(Nc1cccc(N2CCC(NCCCc3ccncc3)CC2)c1)c1cccc(C(F)(F)F)c1
- Inhibition [1]: 96%
- Inhibition [2]: 50%
- Inhibition [3]: 11%

Structure (SMILES): Cc1ccc(C(=O)NCC2CCN(c3ccc(C(F)(F)F)cc3NC(=O)c3ccco3)CC2)cn1
- Inhibition [1]: 91%
- Inhibition [2]: 73%
- Inhibition [3]: 9%

Structure (SMILES): CNC(=O)c1ccccc1Nc1cc(Nc2cc(OC)ccn2)ncc1Cl.O=CO
- Inhibition [1]: 100%
- Inhibition [2]: 100%
- Inhibition [3]: 69%

Structure (SMILES): O=C1CC(C(=O)Nc2cccc(-c3cccc(-c4nc5ccccc5[nH]4)c3)c2)c2ccccc2N1 (stereo not given)
- Inhibition [1]: 84%
- Inhibition [2]: 32%
- Inhibition [3]: 0%

Structure (SMILES): CC(C)CN1C(=O)c2ccccc2C(C(=O)Nc2cccc(C#N)c2)C1c1cccs1 (stereo not given)
- Inhibition [1]: 100%
- Inhibition [2]: 100%
- Inhibition [3]: 11%

Structure (SMILES): CCN(CC)CCN(Cc1ccc(-c2ccc(C(F)(F)F)cc2)cc1)C(=O)Cn1c(CCc2cc(F)cc(F)c2)nc(=O)c2ccccc21.O=C(O)C(O)C(O)C(=O)O
- Inhibition [1]: 91%
- Inhibition [2]: 80%
- Inhibition [3]: 30%

Structure (SMILES): CNCCCNCc1ccc(-c2ccc(F)c(Cl)c2)o1.Cl
- Inhibition [1]: 100%
- Inhibition [2]: 12%
- Inhibition [3]: 22%

Structure (SMILES): C=CCOC(=O)N1CCC(CNCc2ccc(-c3ccc(-c4nc5ccccc5[nH]4)s3)cc2)C1.O=C(O)C(F)(F)F (stereo not given)
- Inhibition [1]: 100%
- Inhibition [2]: 76%
- Inhibition [3]: 29%

Structure (SMILES): COc1cccc(C2=CC(C)(C)Oc3cc(OCCN(C)C)ccc32)c1.Cl
- Inhibition [1]: 97%
- Inhibition [2]: 96%
- Inhibition [3]: 57%

Structure (SMILES): CCCCCNc1nc2nc(N)nc(N)c2nc1-c1ccccc1.Cl
- Inhibition [1]: 91%
- Inhibition [2]: 0%
- Inhibition [3]: 9%

Structure (SMILES): COc1ccc(CNC2CCN(C)CC2)cc1-c1ccc(S(=O)(=O)NCCc2ccccn2)cc1.O=C(O)C(F)(F)F
- Inhibition [1]: 93%
- Inhibition [2]: 17%
- Inhibition [3]: 13%

Structure (SMILES): COc1ccc(CNC2CCN(C)CC2)cc1-c1ccc(S(=O)(=O)NC2CCC2)c(F)c1.O=C(O)C(F)(F)F
- Inhibition [1]: 100%
- Inhibition [2]: 97%
- Inhibition [3]: 96%

Structure (SMILES): O=C(/C=C/c1ccc(Cl)c(Cl)c1)NCCCCCN1CCC(NC(=S)Nc2ccc(Cl)cc2)CC1
- Inhibition [1]: 99%
- Inhibition [2]: 41%
- Inhibition [3]: 62%

Structure (SMILES): Cc1ccc(Cn2nc(Cl)c(N3CCCNCC3)cc2=O)cc1NC(=O)Nc1ccc(-c2ccccc2)cc1.O=C(O)C(F)(F)F
- Inhibition [1]: 100%
- Inhibition [2]: 55%
- Inhibition [3]: 90%

Structure (SMILES): CCNc1cc(C(=O)N[C@@H](Cc2ccccc2)[C@H](O)CN[C@H]2CCc3ccccc32)cc(N2CCCC2=O)c1
- Inhibition [1]: 98%
- Inhibition [2]: 99%
- Inhibition [3]: 8%

Structure (SMILES): Cc1cc(CNC(=O)[C@H](CC2CCCCC2)Nc2ccc(C#N)c3ccccc23)c(C(F)(F)F)o1.O=C(O)C(F)(F)F
- Inhibition [1]: 87%
- Inhibition [2]: 55%
- Inhibition [3]: 13%

Structure (SMILES): O=C(NCCCCN1CCC(c2ccc3c(c2OCCN2CCCC2)CCCC3)CC1)c1ccc(-c2ccc(C(F)(F)F)cc2)cc1
- Inhibition [1]: 100%
- Inhibition [2]: 81%
- Inhibition [3]: 25%

Structure (SMILES): CC1CC1C(=O)NC1CCN(CC2(c3ccccc3)CCCCC2)CC1 (stereo not given)
- Inhibition [1]: 97%
- Inhibition [2]: 95%
- Inhibition [3]: 0%

Structure (SMILES): COc1ccc2nc(C)cc(N/N=C/c3cccc([N+](=O)[O-])c3)c2c1
- Inhibition [1]: 100%
- Inhibition [2]: 97%
- Inhibition [3]: 6%

Structure (SMILES): COc1ccc(CNC(=O)NC2CCN(c3ccnc(Nc4ccc(OC)cc4)n3)C2)cc1 (stereo not given)
- Inhibition [1]: 87%
- Inhibition [2]: 80%
- Inhibition [3]: 27%

Structure (SMILES): CC(C)c1ccc(CN2CCCCC(NC(=O)c3cc(-c4ccccc4Cl)cs3)C2)cc1.O=C(O)C(F)(F)F (stereo not given)
- Inhibition [1]: 100%
- Inhibition [2]: 64%
- Inhibition [3]: 8%

Structure (SMILES): CC(C)(C)OC(=O)NCc1ccc(Nc2nnc(-c3cccc(OCC(=O)NCc4cc(C(F)(F)F)cc(C(F)(F)F)c4)c3)o2)cc1
- Inhibition [1]: 90%
- Inhibition [2]: 19%
- Inhibition [3]: 32%

Structure (SMILES): COc1ccc2nccc([C@@H](O)CN3CCC(NCc4cnc5snnc5c4)C(F)C3)c2c1.Cl (stereo not given in full)
- Inhibition [1]: 83%
- Inhibition [2]: 88%
- Inhibition [3]: 13%

Structure (SMILES): Cc1cc(N[C@@H](Cc2ccccc2)C(=O)NCc2cccc(F)c2)nc(NCCc2cccs2)n1.O=C(O)C(F)(F)F
- Inhibition [1]: 99%
- Inhibition [2]: 22%
- Inhibition [3]: 9%

Structure (SMILES): Cc1[nH]c2ccccc2c1C(=O)C(C)Sc1nnc(-c2ccccc2Br)[nH]1 (stereo not given)
- Inhibition [1]: 100%
- Inhibition [2]: 100%
- Inhibition [3]: 0%

Structure (SMILES): COc1ccc(NC(=O)c2c(NC(=O)c3cccs3)sc3c2CCCC3)cc1
- Inhibition [1]: 97%
- Inhibition [2]: 4%
- Inhibition [3]: 4%

Structure (SMILES): CCCCOC(=O)NCCCC[C@H](NC(=O)OC(C)(C)C)C(=O)N[C@H](C(=O)OC(c1ccccc1)c1ccccc1)[C@H]1O[C@@H](n2ccc(=O)[nH]c2=O)[C@@H]2OC(C)(C)O[C@@H]21
- Inhibition [1]: 87%
- Inhibition [2]: 65%
- Inhibition [3]: 7%

Structure (SMILES): Cc1cnc(Nc2ccccc2)nc1NCCC(=O)Nc1ccccc1.O=C(O)C(F)(F)F
- Inhibition [1]: 89%
- Inhibition [2]: 7%
- Inhibition [3]: 10%

Structure (SMILES): CN1CCN(CCCNCc2cccc(Nc3nccc(Nc4ccc(Oc5ccccc5)cc4)n3)c2)CC1
- Inhibition [1]: 100%
- Inhibition [2]: 80%
- Inhibition [3]: 97%

Structure (SMILES): CCC(C)(C)n1c(C)cc2c3c(N)nc(N)nc3ccc21
- Inhibition [1]: 97%
- Inhibition [2]: 85%
- Inhibition [3]: 69%

Structure (SMILES): CCCCNC(=O)C(C)NC(=O)c1ccc(O)c(-c2ccc(Cl)c(Cl)c2)c1 (stereo not given)
- Inhibition [1]: 98%
- Inhibition [2]: 8%
- Inhibition [3]: 0%

Structure (SMILES): O=C(CCCCCNC(=O)c1ccc(O)c(-c2cccc(C(F)(F)F)c2)c1)NCCN1CCCCC1
- Inhibition [1]: 99%
- Inhibition [2]: 0%
- Inhibition [3]: 0%

Structure (SMILES): COc1ccc2nccc([C@@H](O)CN3CCC(NCc4ccc5c(c4)NC(=O)CS5)CC3)c2c1.O=C(O)C(=O)O
- Inhibition [1]: 100%
- Inhibition [2]: 36%
- Inhibition [3]: 0%

Structure (SMILES): Cc1cc(NC(=O)Nc2ccc(C(C)(C)C)cc2)c2ccccc2n1
- Inhibition [1]: 100%
- Inhibition [2]: 57%
- Inhibition [3]: 0%

Structure (SMILES): CCc1ccccc1N=C1c2c(cccc2[N+](=O)[O-])C(=O)C1C(C)=O (stereo not given)
- Inhibition [1]: 99%
- Inhibition [2]: 96%
- Inhibition [3]: 0%

Structure (SMILES): Cc1cc(N2CCCC2)nc(Nc2ccc(NC(=O)C(C)(C)C)cc2)n1
- Inhibition [1]: 95%
- Inhibition [2]: 15%
- Inhibition [3]: 24%

Structure (SMILES): COc1nc2c(CCN3CC[C@H](NCc4cc(C#N)c5c(c4)OCCO5)[C@H](O)C3)ccnc2cc1F
- Inhibition [1]: 95%
- Inhibition [2]: 41%
- Inhibition [3]: 18%

Structure (SMILES): COc1cccc2c(NN=Cc3cccc(F)c3)ccnc12
- Inhibition [1]: 99%
- Inhibition [2]: 44%
- Inhibition [3]: 12%

Structure (SMILES): COc1cc(Cc2cnc(N)nc2N)cc(OC(C)C)c1OC
- Inhibition [1]: 91%
- Inhibition [2]: 15%
- Inhibition [3]: 10%

Structure (SMILES): CN(C)CCN(C)Cc1cccc(-c2cccc(NC(=O)c3cccc(C#N)c3)c2)c1.O=C(O)C(F)(F)F
- Inhibition [1]: 92%
- Inhibition [2]: 10%
- Inhibition [3]: 0%

Structure (SMILES): CNc1ccc(CNCc2ccc(-c3ccc(-c4nc5cccc(C)c5[nH]4)s3)cc2)cc1.O=C(O)C(F)(F)F
- Inhibition [1]: 100%
- Inhibition [2]: 94%
- Inhibition [3]: 29%

Structure (SMILES): FC(F)(F)c1ccc2[nH]c(-c3ccc(-c4ccc(CN5CCN(c6ccncc6)CC5)cc4)cc3)nc2c1.O=C(O)C(F)(F)F
- Inhibition [1]: 100%
- Inhibition [2]: 99%
- Inhibition [3]: 91%

Structure (SMILES): CCc1cn2c3c(cc(C(=O)N[C@@H](Cc4ccccc4)[C@H](O)CNC4CCCCC4)cc13)N(C)S(=O)(=O)C2.O=CO
- Inhibition [1]: 99%
- Inhibition [2]: 99%
- Inhibition [3]: 20%

Structure (SMILES): Cc1cnn(-c2cccc(C(=O)NC3CCC(CCN4CCc5ccc(C#N)cc5CC4)CC3)c2)c1.Cl (stereo not given)
- Inhibition [1]: 94%
- Inhibition [2]: 48%
- Inhibition [3]: 24%

Structure (SMILES): CC1(C)N=C(N)N=C(N)N1CCc1ccccc1.Cl
- Inhibition [1]: 93%
- Inhibition [2]: 0%
- Inhibition [3]: 50%

Structure (SMILES): CCCCCCCC/C=C\CCCCCCCC(=O)NCc1ccc(O)c(OC)c1 [OLVANIL]
- Inhibition [1]: 96%
- Inhibition [2]: 93%
- Inhibition [3]: 0%

Structure (SMILES): CCCCCCNC(=O)C1Cc2c([nH]c3ccc(Br)cc23)C2(CCN(CCc3ccccc3)CC2)N1 (stereo not given)
- Inhibition [1]: 100%
- Inhibition [2]: 94%
- Inhibition [3]: 36%

Structure (SMILES): CC(C)CCN1CCCN(Cc2cccc(NC(=O)c3ccc(Cl)c(Cl)c3)c2)CC1.O=C(O)C(F)(F)F
- Inhibition [1]: 92%
- Inhibition [2]: 13%
- Inhibition [3]: 35%

Structure (SMILES): CCNC[C@@H](O)[C@H](Cc1ccccc1)NC(=O)c1cc2c3c(c1)c(CC)cn3CCS(=O)(=O)N2C.O=CO
- Inhibition [1]: 99%
- Inhibition [2]: 65%
- Inhibition [3]: 0%

Structure (SMILES): O=C(NCCc1ccccc1)N(Cc1ccccc1-c1ccc(CNCCc2ccccc2)cc1)C1CCN(Cc2ccccc2)CC1.O=C(O)C(F)(F)F
- Inhibition [1]: 97%
- Inhibition [2]: 91%
- Inhibition [3]: 99%

Structure (SMILES): COc1ccc(NC(=O)c2ccc(C=Cc3ccc(C(F)(F)F)cc3)cc2)cc1N1CCN(C)CC1
- Inhibition [1]: 99%
- Inhibition [2]: 47%
- Inhibition [3]: 46%
